For 39 molecules, Potency and activity change, negative = inhibition results are on record in PubChem BioAssay (NCATS).

Records with an inconclusive call do not appear. A call without a number means that no potency is given here. A number with no mark means an inactive call. The source made the active and inactive calls. Calls come from the whole dose curve.
Potency is the fitted concentration of half-maximal effect.

Chain of Nucleoprotein (Lymphocytic choriomeningitis virus (strain Armstrong)) (P09992 whole entry, looked up): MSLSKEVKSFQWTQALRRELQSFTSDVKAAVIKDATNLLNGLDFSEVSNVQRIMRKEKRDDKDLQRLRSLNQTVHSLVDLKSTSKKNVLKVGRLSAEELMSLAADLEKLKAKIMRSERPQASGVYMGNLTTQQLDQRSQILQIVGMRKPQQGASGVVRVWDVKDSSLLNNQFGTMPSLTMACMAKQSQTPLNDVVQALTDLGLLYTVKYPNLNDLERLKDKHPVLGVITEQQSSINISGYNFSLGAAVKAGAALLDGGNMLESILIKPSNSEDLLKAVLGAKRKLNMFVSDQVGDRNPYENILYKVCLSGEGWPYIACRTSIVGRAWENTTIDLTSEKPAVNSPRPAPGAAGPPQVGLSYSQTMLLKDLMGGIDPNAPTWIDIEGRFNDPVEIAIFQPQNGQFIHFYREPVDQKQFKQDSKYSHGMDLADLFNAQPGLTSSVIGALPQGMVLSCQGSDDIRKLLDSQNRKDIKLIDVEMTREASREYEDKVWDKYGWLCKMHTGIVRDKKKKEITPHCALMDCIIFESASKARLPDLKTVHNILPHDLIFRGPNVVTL

The experiment addresses Nucleoprotein (Lymphocytic choriomeningitis virus (strain Armstrong)) (UniProt P09992). In words: qHTS for Inhibitors of the Functional Ribonucleoprotein Complex (vRNP) of Lymphocytic Choriomeningitis Arenaviruses (LCMV): LCMV Primary Screen - GLuc reporter signal (AID 1347086). Note: nearly all actives have a fitted effect of over 70% in size. The note with it: LCMV minigenome vRNP cell assay, Gaussia luciferase reporter; series mostly up to 57.5 µM. Background: Quantitative high-throughput screening tests each substance at several concentrations.
As for `CCCCCCCCCCCCCCCCCC(=O)OCC(O)CO` (centres undefined), the Potency result was “inactive”.
Same read-out and setting: the entry for `O=C1C(O)=C(O)C(=O)C(O)=C1O` is “inactive”; for `C=CC[C@@H]1C=C(C)C[C@H](C)C[C@H](OC)[C@H]2O[C@@](O)(C(=O)C(=O)N3CCCC[C@H]3C(=O)O[C@H](C(C)=C[C@@H]3CC[C@H](O)[C@H](OC)C3)[C@@H](C)[C@@H](O)CC1=O)[C@@H](C)C[C@@H]2OC` it is 30.6 µM (active).
Regarding `CC(=O)Nc1ccc(C(=O)O)cc1`, the Potency entry is “inactive”.
`CCCC(=O)OCOC(=O)C1=C(C)NC(C)=C(C(=O)OC)C1c1cccc(Cl)c1Cl` (centres undefined): the Potency entry is “inactive”.
On to `CCCCCCCC(=O)OCC(COC(=O)CCCCCCC)OC(=O)CCCCCCC`, for which the Potency entry is “inactive”.
For `CC(=O)Nc1c(I)c(NC(C)=O)c(I)c(C(=O)O)c1I`, the Potency result is “inactive”.
With `CC(C)(C)c1ccc(O)cc1`, the Potency entry is “inactive”.
Same read-out and setting: the value for `Oc1cccc(O)c1` was “inactive”; that for `OC[C@H]1O[C@@H](n2cnc3c2NC=NC[C@H]3O)C[C@@H]1O` was “inactive”.
For `Nc1nc(-c2ccccc2)c(Br)c(=O)[nH]1`, the Potency entry was “inactive”.
As for `CC(=O)Nc1ccc(OC(=O)c2ccccc2OC(C)=O)cc1`, the Potency result was “inactive”.
The same measure, in the same setting: the value for `CC(C)Cc1ccc(C(C)C(=O)O)cc1` (centres undefined) was “inactive”; that for `CN1CCN(c2c(F)cc3c(=O)c(C(=O)O)cn4c3c2SCC4)CC1` was “inactive”.
On the same count and under the same terms, the entry for `Nc1ccc(S(=O)(=O)Nc2ccc(Cl)nn2)cc1` is “inactive”.
Still for that read-out and setting: the value for `O=c1cc[nH]c(=O)[nH]1` was “inactive”; that for `O=C(O)CN1C(=O)c2cccc3cccc(c23)C1=O` was “inactive”.
Consider `Nc1ccc(C(=O)OCC(O)CO)cc1` (centres undefined), for which the Potency result is “inactive”.
Turning to `O=C(Cn1ccnc1[N+](=O)[O-])NCc1ccccc1`, the Potency result was “inactive”.
On the same count and under the same terms, the value for `CCOC(=O)[C@H](CCc1ccccc1)N[C@@H](C)C(=O)N1CCC[C@H]1C(=O)O` was “inactive”; that for `COc1ccc2cccc(CCNC(C)=O)c2c1` was “inactive”; that for `Cc1c(N(C)CS(=O)(=O)O)c(=O)n(-c2ccccc2)n1C` was “inactive”.
Still for that read-out and setting: the entry for `CN(C)CCOC(=O)COc1ccc(Cl)cc1` is “inactive”.
In the case of `CCCCCCCCCCCCCCCCN`, the Potency result was “inactive”.
The same measure, in the same setting: the entry for `NCCS(=O)(=O)O` is “inactive”; for `O=C(OCC1(COC(=O)c2cccnc2)CCCC(COC(=O)c2cccnc2)(COC(=O)c2cccnc2)C1O)c1cccnc1` it is “inactive”; for `Cc1ccccc1C(=O)N1CC/C(=N\OS(=O)(=O)O)c2ccc(Cl)cc21` it is “inactive”.
On the same count and under the same terms, the value for `O=[N+]([O-])c1cncn1CCN1CCOCC1` was “inactive”; that for `CC(=O)SCC(CC(=O)c1ccc(C)cc1)C(=O)O` (centres undefined) was “inactive”.
Same read-out and setting: the value for `Cc1onc(-c2ccccc2)c1C(=O)Cl` was “inactive”.
For the molecule `NS(=O)(=O)c1cc(C(=O)O)cc(N2CCCC2)c1Oc1ccccc1`, the Potency result was “inactive”.
Still for that read-out and setting: the entry for `CC(C)(C)NC[C@H](O)COc1cccc2c1CCCC2=O` is “inactive”.
Turning to `O=C(O)Cc1cccc(-c2cc(CCCCCCc3ccc(O[C@H]4O[C@H](CO)[C@@H](O)[C@H](O)[C@@H]4O)c(-c4cccc(CC(=O)O)c4)c3)ccc2O[C@H]2O[C@H](CO)[C@@H](O)[C@H](O)[C@@H]2O)c1`, the activity change, negative = inhibition was 2.06% [at 0.757 µM].
Consider `CCCCC(O)/C=C(C)/C=C/C=C/C(=O)N1CCCC1=O` (centres undefined), for which the Potency result was “inactive”.
The same measure, in the same setting: the entry for `O=C(OCCN1CCOCC1)c1cccnc1Nc1cccc(C(F)(F)F)c1` is “inactive”.
`CC(C)CN(C[C@@H](O)[C@H](Cc1ccccc1)NC(=O)O[C@H]1CO[C@H]2OCC[C@H]21)S(=O)(=O)c1ccc(N)cc1`: the Potency entry was “inactive”.
Take `O=C(O)COc1nn(Cc2ccccc2)c2ccccc12`: the Potency result is “inactive”.
On the same count and under the same terms, the entry for `Nc1ccc(S(N)(=O)=O)cc1` is “inactive”; for `C[C@@H]1C[C@H]2[C@@H]3C[C@H](F)C4=CC(=O)C=C[C@]4(C)[C@@]3(F)[C@@H](O)C[C@]2(C)[C@@]1(O)C(=O)CO` it is “inactive”.
